In the library only some 12% were active in any assay of this set; here they are far more common.
HP1b chromo inh: inhibitors of HP1-beta chromodomain binding to methylated histone tails; P83916; AlphaScreen HP1-beta / biotin-H3K9me3 peptide binding; Potency, µM (highest dose often 114 µM), for the others: at the highest dose activity change, negative = inhibition, most hits filed as inhibitors; 0.56% of 390,000 active; AID 540317; also: nearly all actives have a fitted effect of over 70% in size
Target sequence (P83916 whole entry, looked up): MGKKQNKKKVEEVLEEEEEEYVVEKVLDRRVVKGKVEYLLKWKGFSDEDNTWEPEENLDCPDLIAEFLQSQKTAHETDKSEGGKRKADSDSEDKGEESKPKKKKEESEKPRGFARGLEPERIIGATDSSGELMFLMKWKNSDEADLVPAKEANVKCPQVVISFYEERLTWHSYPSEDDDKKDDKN
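AlphaScreen: HP1-beta (50 nM) preformed 30 min with biotin-H3(1-18)K9me3 peptide (50 nM) in PBS pH 7.4, 0.01% Tween-20. Compound added for 30 min at RT, then streptavidin donor/nickel chelate acceptor beads (10 ug/mL) for 30 min.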
Sfp inh: blocks B. subtilis Sfp PPTase activity; Q9F4F7; Biochemical Sfp PPTase activity, qHTS; Potency, µM, for inactives: largest response in the series, negative = inhibition, actives largely listed as inhibitors; 3.5% of 310,000 active;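 also: the enzyme is Sfp with the accession as filed and its product quenches rhodamine fluorescence; 0% = enzyme reaction without inhibitor and -100% = no enzyme wells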
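Fluorescence-quenching assay: 15 nM Sfp-PPTase preincubated 15 min at room temperature with compound, then 5 uM rhodamine-CoA and 12.5 uM BHQ-2-labelled YbbR peptide added. Fluorescence (ex 525/em 598 nm) read at start and after 30 min; difference gives rate.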
BAZ2B block: BAZ2B (human) inhibition. Q9UIF8. AlphaScreen BAZ2B-H3K14Ac peptide displacement. Potency, µM (highest dose often 114 µM), for inactives: at the highest dose activity change, negative = inhibition, hits mostly inhibitors. 4.4% of 360,000 active. AID 504333; also: % is scaled to controls: 0 for no effect and ±100 for the full control effect; nearly all actives have a fitted effect of over 60% in size
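Inhibition is scored as reduced AlphaScreen emission. The BAZ2B/b-H3(5-23)K14Ac complex (50 nM each) in PBS pH 7.4, 0.01% Tween-20 meets compound (up to 110 uM) for 30 min at RT before bead addition.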
G9a block: inhibitors of human histone lysine methyltransferase G9a; Q96KQ7; G9a H3K9 monomethylation, AlphaScreen, 2 h; Potency, µM (highest dose often 102 µM), without a hit: at the highest dose activity, negative = inhibition, most hits filed as inhibitors; 8.8% of 350,000 active; AID 504332; also: % is scaled to controls: 0 for no effect and ±100 for the full control effect; nearly all actives have a fitted effect of over 75% in size
Target sequence (Q96KQ7 913-1193 limits assumed): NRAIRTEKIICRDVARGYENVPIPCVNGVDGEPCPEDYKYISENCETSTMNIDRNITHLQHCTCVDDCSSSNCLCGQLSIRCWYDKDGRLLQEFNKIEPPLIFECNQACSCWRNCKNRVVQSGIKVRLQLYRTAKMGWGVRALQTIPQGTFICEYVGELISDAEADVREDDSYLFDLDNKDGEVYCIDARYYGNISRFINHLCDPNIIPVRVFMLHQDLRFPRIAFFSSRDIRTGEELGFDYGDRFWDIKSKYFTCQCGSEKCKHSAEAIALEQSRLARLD
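AlphaScreen detection with an anti-monomethyl H3K9 antibody quantified product after a 2 h room-temperature reaction containing 500 nM biotinylated H3K9 peptide, 20 µM SAM and 20 nM enzyme, which had been preincubated 15 min with compound.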
JMJD2A Tudor inh: inhibitors of human JMJD2A Tudor domain; AlphaScreen JMJD2A-Tudor / H3K4me3 peptide binding; Potency, µM (highest dose often 114 µM), inactives show at the top dose activity change, negative = inhibition, usual class: inhibitors; AID 504339; O75164; 4.4% of 390,000 active; also: % is scaled to controls: 0 for no effect and ±100 for the full control effect; nearly all actives have a fitted effect of over 50% in size
PLK1 PBD inh: inhibitors of human PLK1 polo-box domain binding. Potency, µM, without a hit: max response, negative = inhibition, most hits filed as inhibitors. 2.8% of 360,000 active. Plk1 PBD binding of FITC phosphopeptide, fluorescence polarization; also: series mostly up to about 57 µM; % is scaled to controls: 0 for no effect and ±100 for the full control effect; nearly all actives have a fitted effect of over 65% in size
Numbers without * were called inactive; ? = inconclusive; · = not tested or not shown; [ ] = dose if it differs, or a comment. Calls follow the shape of the dose curve; as a rule, active = well fitted curve in the direction sought with a large enough effect; inconclusive = small, poorly fitted or top-dose-only effect, or another doubt; inactive = no such curve, though single readings can be large; an effect the other way counts as inactive or inconclusive. Potency is read from the fitted curve at half-maximal effect.

SMILES	HP1b chromo inh	Sfp inh	BAZ2B block	G9a block	JMJD2A Tudor inh	PLK1 PBD inh
CN1CCN(C(=S)c2cn(Cc3ccccc3F)c3ccccc23)CC1	2%	-8%	?	40µM*	?	4%
CCOC(=O)Cc1csc(NC(=O)CSc2nc(=O)[nH]c3c2CCC3)n1	36%	·	2%	-30%	4%	1%
O=C(Cc1cccs1)NCCN1CCOCC1	35%	-13%	-9%	-3%[59 µM]	1%	0%
CC1=NN(C(N)=S)C(=O)C1N=Nc1cccc(C)c1 (stereo not given)	20%	0%	2%	31%[59 µM]	-25%	-5%
O=C(CSc1ccccn1)c1ccc(F)cc1	1%	?	10%	?	-15%	27µM*
COCOc1c2c(c(OCOC)c3c(OCOC)cccc13)/C(=N/NS(C)(=O)=O)C1=C2CCCC1	·	-1%	·	·	·	·
Cc1cccc(C)c1Nc1c(-c2ccccc2Cl)nc2cnccn12	79%	·	16%	3%[59 µM]	11%	·
O=C(N/N=C/c1ccccc1Br)c1cccc(S(=O)(=O)N2CCOCC2)c1	36%	·	4%	-14%[12.7 µM]	-20%	0%
Cc1ccc(C)c(CN2C(=O)c3ccccc3S(=O)(=O)c3ccc(C(=O)N4CCc5ccccc54)cc32)c1	6%	·	?	?	-29%	·
O=C(Nc1ccccc1F)c1ccc(Cn2nc(N3CCN(c4ccccc4)CC3)ccc2=O)o1	8%	·	32µM*	?	50µM*	·
O=C(NCCCN1CCOCC1)c1ccc(Cl)cc1	·	4%	·	1%[12.7 µM]	·	·
COc1ccc(-c2noc(CSc3nnc(-c4ccncc4)n3-c3ccc(OC)cc3)n2)cc1	5%	·	?	-49%[59 µM]	-32%	·
CCOc1ccc(N2C(=O)CC(NC3CCN(C(=O)c4ccc(F)cc4)CC3)C2=O)cc1 (stereo not given)	54%	2%	-4%	13µM*	-17%	-6%
Cc1sc(NC(=O)C2CSC3(C)CCC(=O)N23)nc1-c1ccccc1 (stereo not given)	-5%	·	?	50µM*	-33%	-8%
Cc1ccccc1S(=O)(=O)Cc1ccc(C(=O)NC2CC2)o1	-22%	3%	0%	21%	50µM*	8%
CNC(=O)c1[nH]cnc1C(=O)NCC(=O)OCc1ccccc1	37%	8%	-25%	45µM*	-33%	-6%
CC(C)CCC(CC(C)O)c1n[nH]c(=S)n1-c1ccccc1 (stereo not given)	8%	-23%	10%	6.3µM*	8.9µM*	-2%
CC(=O)[C@@H]1[C@@H]2C(=O)N(c3ccc(F)c(Cl)c3)C(=O)[C@@H]2C2c3ccccc3C=CN21 (stereo not given in full)	·	11%	-6%	6.3µM*	·	·
Cc1cccc(NC(=O)/C(C#N)=C\c2cccnc2)c1	-4%	10%	8%	50µM*	-14%	0%
Cc1ccc2nc(N3CCN(C(=O)C4COc5ccccc5O4)CC3)sc2c1 (stereo not given)	-14%	·	-13%	5%[59 µM]	-22%	·
O=C(O)COc1ccc2c(c1)O/C(=C\c1ccco1)C2=O	40µM*	?	40µM*	10µM*	20µM*	24µM*
COc1ccc(NC(=O)C2Cc3c(-c4cccc(NC(C)=O)c4)ccnc3O2)cc1 (stereo not given)	·	·	·	·	·	-9%
O=C(NC1CC(=O)N(c2ccc(F)cc2)C1)C1CC1 (stereo not given)	17%	·	-6%	7%[59 µM]	-2%	·
CC(=O)NNC(=O)CN1C(=O)/C(=C/c2ccccc2)SC1=S	37%	1%	-7%	27%[59 µM]	-27%	-11%
CCOC(=O)c1cnc2ccccc2c1NCc1ccco1	40%	45µM*	0%	1%	-4%	1%
SMILES	HP1b chromo inh	Sfp inh	BAZ2B block	G9a block	JMJD2A Tudor inh	PLK1 PBD inh
O=C(NCCS(=O)(=O)N1CCN(c2ccccc2F)CC1)c1cccs1	18%	·	7%	12%[0.501 µM]	-10%	-3%
Cc1ccc(S(=O)(=O)Nc2ccccc2CNc2ncc(Br)cc2Br)cc1	31%	-3%	2%	18%[59 µM]	-8%	-1%
Cn1nc(-c2ccc(OCC(=O)Nc3ccc(Cl)cc3)cc2)c2ccccc2c1=O	7%	·	?	?	?	·
CCOc1ccc(CCNC(=O)c2cc3c(=O)n(C)c4ccccc4c3n2C)cc1OCC	42%	·	-17%	?	-9%	·
O=C(Nc1ccccc1)c1ccc(COc2ccccc2)cc1	-10%	8%	-5%	·	-25%	30µM*
Nc1cc(Cl)ccc1N1CCCCC1	11%	9%	-14%	1%	-9%	-2%
CN(C)c1ccc(C(=O)C(O)c2ccccc2)cc1 (stereo not given)	-8%	16%	9%	-5%[59 µM]	-12%	-7%
CCN(CC)Cc1ccc(Nc2ccnc3cc(Cl)ccc23)cc1O	·	-11%	·	-33%[2.33 µM]	·	·
CC(CCc1ccccc1)NS(=O)(=O)c1ccc(Cl)c(C(=O)O)c1 (stereo not given)	9%	7%	-12%	?	?	24µM*
Cc1ccsc1/C=N/n1c(COc2ccccc2)n[nH]c1=S	-15%	-10%	10%	0.89µM*	?	?
CSc1nc(=S)c2[nH]c(=S)[nH]c2[nH]1	20µM*	2.5µM*	79µM*	0.63µM*	25µM*	2.7µM*
Cc1ccc(CN2CCN(/N=C/c3sccc3C)CC2)c(C)c1	?	-15%	28µM*	45µM*	22µM*	-8%
COc1cccc(-c2cn3c(n2)sc2cc(C(=O)NCCCc4ccccc4)ccc23)c1	9%	·	2%	-1%[59 µM]	-27%	·
COC(=O)CCCn1nc(NC(=O)COc2ccc(F)cc2)cc1C	10%	12%	3%	18%	-8%	-3%
Cc1c(C)[n+](=O)c2c(n1[O-])C(Br)CCC2Br (stereo not given)	31%	-13%	79µM*	1µM*	79µM*	-11%
CCOC(=O)C1=C(N)N2C(=O)C(C)SC2=C(C(=O)OC)C1c1cccc(OC)c1 (stereo not given)	24%	-8%	-8%	8%	-22%	-3%
O=C(O)c1ccc(-c2nc(-c3ccccc3)cs2)cc1	24%	0%	1%	-2%	-17%	-14%
COc1ccccc1N1CCN(S(=O)(=O)c2c(C)sc3ncn(CC(=O)Nc4ccc(C)cc4Br)c(=O)c23)CC1	26%	·	3%	-1%[59 µM]	-7%	·
c1csc(CNc2ccnc(-c3ccoc3)n2)c1	·	79µM*	·	-4%[0.501 µM]	·	·
Cc1ccc(-c2nc3ccccn3c2NCc2ccc3c(c2)OCO3)cc1	?	?	?	?	100µM*	-4%

Screening data deposited in PubChem BioAssay by National Center for Advancing Translational Sciences (NCATS).
